Measurements: PubChem BioAssay
Unmarked numbers belong to inactive results. The rule behind the calls is not given here.

Target: Pantothenate synthetase (Mycobacterium tuberculosis (strain ATCC 25618 / H37Rv)) (UniProt P9WIL5)
Assay: Coupled enzyme confirmation of inhibitors against recombinant Mtb PanC (AID 375);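 note: 0% = full reaction with vehicle and 100% = no enzyme background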
Details: coupled enzyme assay; at 10 µM, hits give high values

Chain of Pantothenate synthetase (Mycobacterium tuberculosis (strain ATCC 25618 / H37Rv)) (P9WIL5 whole entry, looked up): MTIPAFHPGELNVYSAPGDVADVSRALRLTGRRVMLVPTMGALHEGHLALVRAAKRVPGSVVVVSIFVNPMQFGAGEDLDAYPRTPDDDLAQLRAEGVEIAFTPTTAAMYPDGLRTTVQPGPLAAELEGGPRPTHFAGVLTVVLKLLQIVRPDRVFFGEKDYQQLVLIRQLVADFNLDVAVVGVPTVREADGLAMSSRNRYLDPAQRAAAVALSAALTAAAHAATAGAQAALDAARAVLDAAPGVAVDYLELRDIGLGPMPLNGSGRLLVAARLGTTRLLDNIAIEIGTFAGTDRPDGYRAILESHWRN

Row | SMILES | inhibition
1 | CNC(=O)Oc1ccc2c(c1)[C@]1(C)CCN(C)[C@@H]1N2C | 4%
2 | CCOC(=O)c1ccc(NC(=O)CCc2nc(-c3cccc(C)c3)no2)cc1 | 2%
3 | COCCCN(C(C)=O)c1nc(-c2ccccc2)cs1 | 0%
4 | CCc1cc(=O)n2[nH]c(C)c(-c3ccccc3OC)c2n1 | 4%
5 | CCN(CC)C(=O)C1=C(C)Nc2nnnn2C1c1cccnc1 (stereo not given) | 0%
6 | COc1cc(OC)cc(-c2nnc(SCC(=O)Nc3cc(C)on3)o2)c1 | 2%
7 | O=c1oc(-c2ccco2)nc2ccccc12 | 2%
8 | COc1ccc(-c2nn3c(-c4ccncc4)nnc3s2)cc1OC | 0%
9 | Cc1cc(=O)n(CCO)c(O)c1C#N | 0%
10 | COc1ccc(-c2nc3cc(NC(=O)Cc4ccc(OC)c(OC)c4)ccc3o2)cc1 | 0%
11 | NC(=O)c1c(-c2ccccc2)oc2ccc(O)cc12 | 0%
12 | Cc1cccc(OCCCC(=O)O)c1 | 3%
13 | COCCn1nnnc1C(C(C)C)N1CCN(C(=O)c2ccco2)CC1 (stereo not given) | 0%
14 | O=S(=O)(c1ccccc1)N1CCN(S(=O)(=O)c2ccccc2)C1 | 0%
15 | O=C(CSC1=NCCS1)NCc1ccco1 | 0%
16 | CCC(C)c1ccc(NC(=O)C2CC2)cc1 (stereo not given) | 0%
17 | COC(=O)c1cnc2c(C(F)(F)F)cccc2c1OC | 2%
18 | CCOC(=O)C(CCc1nnc(N)s1)C(=O)OCC | 4%
19 | Cc1nc2sccn2c(=O)c1CCN1CCC(=C(c2ccc(F)cc2)c2ccc(F)cc2)CC1 | 0%
20 | Cc1c(NC(=O)C2CCCCN2S(=O)(=O)c2ccc(Cl)cc2)c(=O)n(-c2ccccc2)n1C (stereo not given) | 0%

Row | SMILES | inhibition
21 | O=c1c2ccccc2nc(-c2cccc(Cl)c2)n1O | 4%
22 | CN1CCc2c(sc3c2c(=O)n(-c2ccccc2)c2nnc(SCc4ccccc4)n32)C1 | 4%
23 | CC1=C(C)C(=O)NC(Nc2nc(C)c3cc(C)cc(C)c3n2)N1 (stereo not given) | 0%
24 | CCN(CC)S(=O)(=O)c1ccc2oc(C(=O)O)c(C)c2c1 | 0%
25 | COc1cccc(NC(=O)N2CCN(c3cccc(C)c3C)CC2)c1 | 0%
26 | CCCCCn1c(CN(C)Cc2ccccc2)nc2c1c(=O)n(C)c(=O)n2C | 1%
27 | O=C(CSc1n[nH]c(-c2ccco2)n1)Nc1sc2c(c1C(=O)Nc1ccccc1)CCCC2 | 0%
28 | COc1cc2nc(N3CCN(C(=O)C4COc5ccccc5O4)CC3)nc(N)c2cc1OC (stereo not given) | 3%
29 | COc1cc(C2C(C#N)=C(C)NC3=C2C(=O)CC(C)(C)C3)ccc1O (stereo not given) | 0%
30 | CCN(CCCNC(=O)COc1cc(=O)n(CC)c2ccccc12)c1ccccc1 | 0%
31 | Cc1occc1C(=O)Nc1cccc2ccccc12 | 0%
32 | Cc1cc(C(=O)CSc2nnc(-c3ccccc3)n2C)c(C)n1C | 0%
33 | CC(C)N=c1cc2n(-c3ccc(Cl)cc3)c3ccccc3nc-2cc1Nc1ccc(Cl)cc1 | 0%
34 | O=C(C1CCN(c2nnc(-n3cccc3)s2)CC1)N1CCN(Cc2ccc3c(c2)OCO3)CC1 | 10%
35 | COC(=O)c1ccc(C2NC(C(=O)O)CS2)cc1 (stereo not given) | 0%
36 | CCOc1cc2oc(=O)c3c(c2cc1Cl)CCC3 | 0%
37 | COc1cccc(C2=NOC(C(=O)Nc3cc(C)nn3-c3ccccc3)C2)c1OC (stereo not given) | 0%
38 | CCOC(=O)c1[nH]cc(-c2ccccc2)c1N1CCOCC1 | 0%
39 | O=C(NCc1ccc(F)cc1)c1cc2ccccn2n1 | 1%
40 | O=C(O)c1ccc2c3c(ncnc13)-c1ccccc1C2=O | 1%
